The source of these data is PubChem BioAssay (NCI).

The panel holds about 79,000 compounds, 15% with a hit somewhere; the sample as a whole holds those more often. A number with no mark means an inactive call. Calls of active or inactive are those of the source. Cut-off read from the data, not from the text of the source: active = growth inhibition above about 70%; inactive = the rest.

Experiment [1] in a line: NCI Yeast Anticancer Drug Screen. Data for the rad50 strain (AID 155).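 Note: 0% = growth of vehicle-only cultures of the same strain.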 Particulars: S. cerevisiae rad50 strain growth inhibition, active compounds read high. In short, it runs like this: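 Growth of the mutant yeast was measured after compound exposure and referenced to vehicle-treated cultures.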
Experiment [2] is described as follows: NCI Yeast Anticancer Drug Screen. Data for the mec2-1 strain (AID 157). Particulars: S. cerevisiae mec2-1 strain, active compounds read high. In short, it runs like this:
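Using mec2-1 yeast: add compound, measure growth, express inhibition versus vehicle-treated cultures.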

A short description of experiment [3]: NCI Yeast Anticancer Drug Screen. Data for the sgs1 mgt1 strain (AID 161).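 Note: 0% = growth of cultures given vehicle only.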 Particulars: S. cerevisiae sgs1 mgt1 strain, active compounds read high. In outline: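 Compounds are added to genetically altered yeast, and growth is compared with cultures given vehicle alone to give percent inhibition.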
The nature of experiment [4]: NCI Yeast Anticancer Drug Screen. Data for the cln2 rad14 strain (AID 165).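 Note: 0% = growth equal to vehicle treated cultures.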 Particulars: S. cerevisiae cln2 rad14 strain, active compounds read high. In outline:
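Yeast strain cln2 rad14, bearing defects in cell cycle control and DNA repair, serves as the test system; values reflect growth inhibition compared with vehicle.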

Experiment [5] can be described thus: NCI Yeast Anticancer Drug Screen. Data for the bub3 strain (AID 167). The conditions noted are these: S. cerevisiae bub3 mutant strain, active compounds read high. In outline: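 Whole-cell yeast assay. The mutant strain was incubated with compounds, and growth inhibition was determined by comparison with vehicle-treated cells.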
A short description of experiment [6]: NCI Yeast Anticancer Drug Screen. Data for the mlh1 rad18 strain (AID 175). Particulars: S. cerevisiae mlh1 rad18 strain growth inhibition, active compounds read high. In outline: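 Steps: expose repair-defective yeast to compound; measure growth; express inhibition against vehicle-treated controls.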
Setting [7] is: at 5.0 µM (retest, dose inferred, filed as 0.5).
Where [8] appears, read: at 50.0 µM (retest, dose inferred, filed as 5.0).

Consider `Nc1ncnc2nn(C3OC(CO)C(O)C3O)nc12` (stereo not given), for which the growth inhibition in experiment [1] (setting [7]) is 15%; in experiment [1] (setting [8]), 20%; in experiment [1] (at 50.0 µM), 29.1%; in experiment [2] (setting [7]) it was 2%; in experiment [2] (setting [8]), 6%; in experiment [2] (at 50.0 µM), -26.2%. Besides, the growth inhibition in experiment [3] (setting [7]) is -7%; in experiment [3] (setting [8]), 6%; in experiment [3] (at 50.0 µM) it was -22.1%; in experiment [4] (setting [7]) it was -29%; in experiment [4] (setting [8]), -18%; in experiment [4] (at 50.0 µM) it was 33.1%. Moreover, the growth inhibition in experiment [5] (setting [7]) is 0%; in experiment [5] (setting [8]), 1%; in experiment [5] (at 50.0 µM) it was -70.4%; in experiment [6] (setting [7]), 4%; in experiment [6] (setting [8]) it was 0%; in experiment [6] (at 50.0 µM), -4.75%.

Turning to `COc1cccc2c1C(=O)c1c(O)c3c(c(O)c1C2=O)C[C@@](O)(/C(C)=N\NC(N)=O)C[C@@H]3OC1CC(N)C(O)C(C)O1` (stereo not given in full), the growth inhibition was 30% in experiment [1] (setting [7]); 83% (active) in experiment [1] (setting [8]); 88.8% (active) in experiment [1] (at 50.0 µM); 52% in experiment [2] (setting [7]); 34% in experiment [2] (setting [8]); 43.8% in experiment [2] (at 50.0 µM). Moreover, the growth inhibition is 6% in experiment [3] (setting [7]); 30% in experiment [3] (setting [8]); 36.9% in experiment [3] (at 50.0 µM); 7% in experiment [4] (setting [7]); 30% in experiment [4] (setting [8]); 1.5% in experiment [4] (at 50.0 µM). The growth inhibition in experiment [5] (setting [7]) was 6%; in experiment [5] (setting [8]), 45%; in experiment [5] (at 50.0 µM), 35.6%; in experiment [6] (setting [7]), 8%; in experiment [6] (setting [8]), 7%; in experiment [6] (at 50.0 µM), 57%.

In the case of `Nc1ncnc2nc(SCCO)[nH]c12`, the growth inhibition in experiment [1] (setting [7]) was -1%; in experiment [1] (setting [8]), -2%; in experiment [1] (at 50.0 µM), 9.4%; in experiment [2] (setting [7]) it was 4%; in experiment [2] (setting [8]) it was 0%; in experiment [2] (at 50.0 µM) it was -4.9%. The growth inhibition is -1% in experiment [3] (setting [7]); -4% in experiment [3] (setting [8]); 12.9% in experiment [3] (at 50.0 µM); 0% in experiment [4] (setting [7]); -5% in experiment [4] (setting [8]); 31.4% in experiment [4] (at 50.0 µM). In addition, the growth inhibition is 3% in experiment [5] (setting [7]); -2% in experiment [5] (setting [8]); 9.15% in experiment [5] (at 50.0 µM); -2% in experiment [6] (setting [7]); -3% in experiment [6] (setting [8]); 39.1% in experiment [6] (at 50.0 µM).

As for `CN(C)c1ccc(C2CC(C)(N3CCCC3)Oc3cc4c(cc32)OCO4)cc1` (stereo not given), the growth inhibition in experiment [1] (setting [7]) is 23%; in experiment [1] (setting [8]), 42%; in experiment [1] (at 50.0 µM), 17.1%; in experiment [2] (setting [7]) it was 2%; in experiment [2] (setting [8]), 24%; in experiment [2] (at 50.0 µM) it was 5%. Moreover, the growth inhibition in experiment [3] (setting [7]) is -10%; in experiment [3] (setting [8]), 43%; in experiment [3] (at 50.0 µM), 13.3%; in experiment [4] (setting [7]) it was 9%; in experiment [4] (setting [8]), 50%; in experiment [4] (at 50.0 µM), 23.9%. Also, the growth inhibition was 11% in experiment [5] (setting [7]); 84% (active) in experiment [5] (setting [8]); 26.9% in experiment [5] (at 50.0 µM); 12% in experiment [6] (setting [7]); 32% in experiment [6] (setting [8]); 33.5% in experiment [6] (at 50.0 µM).

Turning to `Cn1cnc([N+](=O)[O-])c1S`, the growth inhibition was 2% in experiment [1] (setting [7]); 1% in experiment [1] (setting [8]); -4.8% in experiment [1] (at 50.0 µM); -2% in experiment [2] (setting [7]); 9% in experiment [2] (setting [8]); 16.2% in experiment [2] (at 50.0 µM). Besides, the growth inhibition in experiment [3] (setting [7]) was 0%; in experiment [3] (setting [8]), -2%; in experiment [3] (at 50.0 µM), 8.45%; in experiment [4] (setting [7]) it was -5%; in experiment [4] (setting [8]) it was 13%; in experiment [4] (at 50.0 µM) it was 44%. The growth inhibition in experiment [5] (setting [7]) was 0%; in experiment [5] (setting [8]), 3%; in experiment [5] (at 50.0 µM), -0.8%; in experiment [6] (setting [7]) it was 1%; in experiment [6] (setting [8]) it was 9%; in experiment [6] (at 50.0 µM) it was 21.6%.

Take `O=C(O)c1ccccc1-c1c2cc(I)c(=O)c(I)c-2oc2c(I)c(O)c(I)cc12`: the growth inhibition in experiment [1] (setting [7]) is 20%; in experiment [1] (setting [8]) it was 98% (active); in experiment [1] (at 50.0 µM), 98.9% (active); in experiment [2] (setting [7]) it was 15%; in experiment [2] (setting [8]) it was 99% (active); in experiment [2] (at 50.0 µM), 99.5% (active). In addition, the growth inhibition was 12% in experiment [3] (setting [7]); 97% (active) in experiment [3] (setting [8]); 99.2% (active) in experiment [3] (at 50.0 µM); 5% in experiment [4] (setting [7]); 98% (active) in experiment [4] (setting [8]); 99% (active) in experiment [4] (at 50.0 µM). In addition, the growth inhibition in experiment [5] (setting [7]) was 2%; in experiment [5] (setting [8]) it was 98% (active); in experiment [5] (at 50.0 µM), 98.9% (active); in experiment [6] (setting [7]), 34%; in experiment [6] (setting [8]), 99% (active); in experiment [6] (at 50.0 µM) it was 98.8% (active).

On to `OC(c1cc(-c2ccc(Cl)cc2Cl)nc2ccccc12)C1CCCCN1` (stereo not given), for which the growth inhibition in experiment [1] (setting [7]) is -6%; in experiment [1] (setting [8]), 98% (active); in experiment [1] (at 50.0 µM), 98.8% (active); in experiment [2] (setting [7]) it was -4%; in experiment [2] (setting [8]), 99% (active); in experiment [2] (at 50.0 µM), 72.2% (active). Besides, the growth inhibition in experiment [3] (setting [7]) was -5%; in experiment [3] (setting [8]), 99% (active); in experiment [3] (at 50.0 µM), 99.1% (active); in experiment [4] (setting [7]) it was -3%; in experiment [4] (setting [8]) it was 97% (active); in experiment [4] (at 50.0 µM) it was 64.7%. The growth inhibition in experiment [5] (setting [7]) was 0%; in experiment [5] (setting [8]), 99% (active); in experiment [5] (at 50.0 µM), 98.8% (active); in experiment [6] (setting [7]) it was -6%; in experiment [6] (setting [8]) it was 99% (active); in experiment [6] (at 50.0 µM), 97.3% (active).

For `ClC1(c2ccccc2)c2ccccc2-c2ccccc21`, the growth inhibition is -26% in experiment [1] (setting [7]); 98% (active) in experiment [1] (setting [8]); 92.2% (active) in experiment [1] (at 50.0 µM); 4% in experiment [2] (setting [7]); 99% (active) in experiment [2] (setting [8]); 95.6% (active) in experiment [2] (at 50.0 µM). Also, the growth inhibition in experiment [3] (setting [7]) was -6%; in experiment [3] (setting [8]), 98% (active); in experiment [3] (at 50.0 µM) it was 83.9% (active); in experiment [4] (setting [7]), -1%; in experiment [4] (setting [8]), 92% (active); in experiment [4] (at 50.0 µM), 8.7%. Besides, the growth inhibition was 4% in experiment [5] (setting [7]); 98% (active) in experiment [5] (setting [8]); 95.8% (active) in experiment [5] (at 50.0 µM); 0% in experiment [6] (setting [7]); 94% (active) in experiment [6] (setting [8]); 97.1% (active) in experiment [6] (at 50.0 µM).

For the compound `CC(=O)OC(CCl)C(C)[N+](=O)[O-]` (stereo not given), the growth inhibition is 7% in experiment [1] (setting [7]); 91% (active) in experiment [1] (setting [8]); 90.8% (active) in experiment [1] (at 50.0 µM); 5% in experiment [2] (setting [7]); 96% (active) in experiment [2] (setting [8]); 98.5% (active) in experiment [2] (at 50.0 µM). In addition, the growth inhibition in experiment [3] (setting [7]) is 7%; in experiment [3] (setting [8]), 75% (active); in experiment [3] (at 50.0 µM), 46.6%; in experiment [4] (setting [7]), 6%; in experiment [4] (setting [8]), 83% (active); in experiment [4] (at 50.0 µM), 36.9%. Besides, the growth inhibition is 6% in experiment [5] (setting [7]); 99% (active) in experiment [5] (setting [8]); 97.7% (active) in experiment [5] (at 50.0 µM); 5% in experiment [6] (setting [7]); 86% (active) in experiment [6] (setting [8]); 43.4% in experiment [6] (at 50.0 µM).

As to `Cc1nc(Nc2ccc(Cl)cc2)sc1C(=O)NNC(=S)NN`, the growth inhibition is 25% in experiment [1] (setting [7]); 75% (active) in experiment [1] (setting [8]); 91.5% (active) in experiment [1] (at 50.0 µM); -9% in experiment [2] (setting [7]); 64% in experiment [2] (setting [8]); 88% (active) in experiment [2] (at 50.0 µM). Besides, the growth inhibition in experiment [3] (setting [7]) was -3%; in experiment [3] (setting [8]) it was 77% (active); in experiment [3] (at 50.0 µM), 91.8% (active); in experiment [4] (setting [7]), 8%; in experiment [4] (setting [8]), 65%; in experiment [4] (at 50.0 µM), 91.6% (active). Besides, the growth inhibition in experiment [5] (setting [7]) was -5%; in experiment [5] (setting [8]), 93% (active); in experiment [5] (at 50.0 µM) it was 88.3% (active); in experiment [6] (setting [7]), -30%; in experiment [6] (setting [8]) it was 82% (active); in experiment [6] (at 50.0 µM) it was 88.5% (active).
